Assay outcomes: PubChem BioAssay, several laboratories
SENP6 block = blocks the human protease SENP6; Q9GZR1; Recombinant SENP6 catalytic domain, aminoluciferin luminescence; inhibition, % at 10 µM; 1.8% of 330,000 active; AID 2599;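 active means inhibition above about 50% at the single tested dose, limit read from the data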;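 further: plate controls were DMSO wells with enzyme for no effect and DMSO wells lacking enzyme for full effect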
SENP7 block = inhibitors of human SENP7 protease | 1.5% of 330,000 active | Q9BQF6 | inhibition, % at 5 µM | recombinant SENP7, Z-RLRGG-aminoluciferin luminescence, 40 min;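 active means inhibition above about 50% at the single test dose, limit read from the data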;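 further: plate controls were DMSO with enzyme for no effect and no enzyme buffer wells for full effect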
Target sequence (Q9BQF6 706-1050 limits assumed): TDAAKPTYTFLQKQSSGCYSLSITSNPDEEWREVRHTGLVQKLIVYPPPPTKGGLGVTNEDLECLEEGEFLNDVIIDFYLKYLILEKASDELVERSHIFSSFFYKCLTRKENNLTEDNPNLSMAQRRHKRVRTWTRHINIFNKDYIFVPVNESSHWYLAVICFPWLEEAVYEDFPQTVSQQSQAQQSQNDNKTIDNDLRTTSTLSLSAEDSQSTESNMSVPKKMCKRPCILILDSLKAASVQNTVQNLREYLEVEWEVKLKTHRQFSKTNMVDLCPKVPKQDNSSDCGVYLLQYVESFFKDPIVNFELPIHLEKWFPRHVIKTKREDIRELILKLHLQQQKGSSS
HSP90 inh = inhibitors of HSP90 luciferase refolding in rabbit reticulocyte lysate; 0.91% of 290,000 active; inhibition, % at 5.6 µM; luciferase refolding luminescence, 3 h;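 active means inhibition above the screen-wide mean plus 3 SD, computed separately per campaign, cut at about 16% in these data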;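 further: 0% = DMSO wells and 100% = 60 µM geldanamycin wells; inhibitors lower the luminescence because luciferase stays unfolded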
LGR2 inh = inhibitors of bursicon-induced Drosophila LGR2 receptor cAMP signaling. HEK293 LGR2, CRE-luciferase, bursicon-stimulated, 4 h. inhibition, % at 9.99 µM. 0.35% of 380,000 active. AID 720647;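 active means drop in luminescence signal, shown as inhibition above about 50% in the replicate tests, limit read from the data, passing the limit was not always enough; inconclusive means probably only some replicates passing the limit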;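 further: agonist challenge used bursicon conditioned medium at about half maximal strength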
SENP8 block-1 = inhibitors of human SENP8 protease. inhibition, % at 10 µM. purified SENP8, Z-RLRGG-aminoluciferin cleavage, luminescence. Q96LD8. 1.2% of 330,000 active; in the data active means inhibition above about 50%
SENP8 block-2 = inhibitors of human SENP8 protease; 0.64% of 360,000 active; recombinant SENP8, Nedd8 substrate fluorescence; inhibition, % at 20 µM; in the data active means inhibition mostly above about 40%, no sharp cut-off; inactive means mostly below about 27%
HSP90 inh confirm = confirmation of HSP90 inhibitors. 64% of 2,300 active. inhibition, % at 5.9 µM. rabbit reticulocyte lysate, luciferase refolding luminescence, 3 h. shares compounds with HSP90 inh; in the data active means inhibition above about 18%;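 further: 0% = vehicle wells and 100% = reference inhibitor wells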
luciferase ctr = firefly luciferase inhibition, HSP90 counter-screen; 48% of 2,300 active; shares compounds with HSP90 inh; purified native firefly luciferase, luminescence; inhibition, % at 5.9 µM;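 active means inhibition above the mean inhibition of all tested sample wells plus 3 SD, cut at about 10% in these data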;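 further: 0% = DMSO with luciferase and 100% = wells lacking luciferase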
SENP8 confirm = human SENP8 inhibition, confirmed | Recombinant SENP8, Z-RLRGG-aminoluciferin luminescence, 60 min | shares compounds with SENP7 block | 40% of 6,200 active | inhibition, % at 12.5 µM;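 active means mean inhibition across replicates above about 50%, limit read from the data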
SENP6 conf = human SENP6 inhibition, confirmed | recombinant SENP6, Z-RLRGG-aminoluciferin luminescence | inhibition, % at 12.5 µM | 58% of 6,200 active | shares compounds with SENP7 block | AID 488915
SENP7 confirm = confirmation of human SENP7 protease inhibitors. shares compounds with SENP7 block. recombinant SENP7, Z-RLRGG-aminoluciferin luminescence, 40 min. inhibition, % at 12.5 µM. 69% of 6,200 active
Casp3 SENP sel = caspase-3 inhibition (SENP selectivity assay) | shares compounds with SENP7 block | purified caspase-3, Z-DEVD-aminoluciferin luminescence, 60 min | inhibition, % at 12.5 µM | 60% of 6,200 active;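 active means mean inhibition above about 50%, limit read from the data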;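 further: plate controls were enzyme with DMSO for no effect and wells without caspase-3 for full effect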
Target sequence (P42574 28-227 limits assumed): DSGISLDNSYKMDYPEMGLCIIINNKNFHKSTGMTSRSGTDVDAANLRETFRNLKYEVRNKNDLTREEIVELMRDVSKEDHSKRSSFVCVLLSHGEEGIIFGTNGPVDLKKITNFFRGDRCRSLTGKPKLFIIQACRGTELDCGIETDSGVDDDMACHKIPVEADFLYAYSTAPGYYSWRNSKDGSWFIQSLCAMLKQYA
Luc interf = counter-screen for SENP inhibitors: luminescence interference; shares compounds with SENP7 block; Pre-incubated SENP8/Z-RLRGG-aminoluciferin, luciferase luminescence interference; inhibition, % at 12.5 µM; 39% of 6,200 active;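 active means mean inhibition above about 50% when retested at one dose, limit read from the data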;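 further: plate controls were DMSO wells with completed reaction for no effect and substrate without enzyme for full effect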
* = called active by the depositor; ? = inconclusive; . = not tested or not shown. Most compounds without a hit are left out; they make up all but 2.3% or so of the library.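 How the source made its calls, unless noted: active means mean inhibition above about 50% in the one-dose retest (limit read from the data); inactive means the rest.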

SMILES	SENP6 block	SENP7 block	HSP90 inh	LGR2 inh	SENP8 block-1	SENP8 block-2	HSP90 inh confirm	luciferase ctr	SENP8 confirm	SENP6 conf	SENP7 confirm	Casp3 SENP sel	Luc interf
Cc1ccc(/C=N/Nc2ccc(Cl)c(C(=O)O)c2)s1	96*	84*	24*	-129	84*	-55	77*	37*	96*	96*	101*	50*	94*
O=C(O)c1cc(N/N=C/C(Cl)=C/c2ccccc2)ccc1Cl	88*	89*	48*	73*	96*	-36	89*	80*	98*	99*	101*	38	97*
C[C@H]1CN([C@@H](C)CO)C(=O)c2cc(NS(=O)(=O)c3cccs3)ccc2O[C@H]1CN(C)Cc1ccc2c(c1)OCO2	.	.	.	-22	.	.	.	.	.	.	.	.	.
CN1C(=O)S/C(=C/c2ccc(OCc3cccc(C(=O)O)c3)cc2)C1=O	92*	57*	46*	-5	78*	-30	50*	-3	62*	67*	58*	16	35
CCc1ccc(C2CC(c3ccco3)=NN2S(C)(=O)=O)cc1 (stereo not drawn)	94*	92*	18*	.	89*	22	22*	13*	96*	97*	102*	96*	92*
C[C@H](CO)N1C[C@H](C)[C@H](CN(C)CC2CC2)Oc2c(cccc2N(C)C)C1=O	.	.	.	0	.	.	.	.	.	.	.	.	.
C[C@@H]1CCCCO[C@@H](CN(C)S(C)(=O)=O)[C@H](C)CN([C@@H](C)CO)C(=O)c2cc(NS(=O)(=O)c3ccc(Cl)cc3)ccc2O1	.	.	.	-5	.	.	.	.	.	.	.	.	.
CCC(=O)N(C)C[C@H]1Oc2cc(C#Cc3ccccc3)ccc2S(=O)(=O)N([C@H](C)CO)C[C@@H]1C	.	.	.	17	.	.	.	.	.	.	.	.	.
CCN(CC)c1ccc(/C=c2/sc3nnc(-c4ccccc4C)n3c2=O)cc1	-1	9	3	.	-2	36	.	.	.	.	.	.	.
O=C(Nc1ccccn1)c1onc2c1CCCC2	87*	94*	36*	79*	84*	10	76*	68*	9	90*	100*	95*	83*
Nc1ccc(C(=O)O)cc1	-4	1	.	-3	2	5	.	.	.	.	.	.	.
COc1ccc2[nH]c(-c3ccc(C)cc3)cc(=O)c2c1	81*	73*	25*	.	77*	-477	56*	33*	51*	81*	95*	92*	2
Cc1ccccc1/C=C1\OC(=O)c2ccccc21	1	20	-4	.	2	-57	.	.	.	.	.	.	.
CCOc1ccc(N=Nc2ccc(O)c3ncccc23)cc1	-8	3	3	-1	-13	37	.	.	.	.	.	.	.
O=C(N/N=C/c1cccs1)c1n[nH]c2c1CCCC2	89*	92*	36*	76*	84*	23	77*	71*	7	89*	100*	96*	54*
O=C(/C=C/c1ccco1)N1CCc2ccccc21	93*	91*	24*	29	91*	13	41*	25*	-1	96*	102*	97*	94*
N/C(=N\N=C\c1ccc2c(c1)OCO2)c1nonc1N	95*	98*	21*	3	95*	16	54*	37*	95*	96*	101*	96*	64*
Cc1csc2c(=O)sc(NC(=O)c3ccc(F)cc3Cl)nc12	-26	3	-9	.	-15	-31	.	.	.	.	.	.	.
C/C=C/c1ccc([C@H]2[C@H](CO)N(C(C)=O)[C@H]2CN(C)C(=O)CN(C)C)cc1	.	.	.	2	.	.	.	.	.	.	.	.	.
Cc1noc(C)c1S(=O)(=O)N(C)C[C@H]1Oc2c(cccc2N(C)C)C(=O)N([C@@H](C)CO)C[C@H]1C	.	.	.	12	.	.	.	.	.	.	.	.	.
Cc1nc(-c2coc3cc(O)c(C)cc3c2=O)cs1	93*	98*	18*	.	94*	-143	52*	51*	84*	98*	102*	96*	47
CN(C)c1ccc(/C=N/NC(=O)c2ccccn2)cc1	80*	91*	24*	.	76*	-121	62*	47*	10	85*	98*	95*	66*
O=C(/C=C\Nc1ccccn1)c1ccccc1	95*	97*	39*	.	90*	-209	74*	70*	96*	96*	102*	97*	94*
O=C(CC1CC1)N1CC2(C1)[C@H](c1ccccc1)[C@@H](CO)N2Cc1ccccc1	.	.	.	0	.	.	.	.	.	.	.	.	.
O=[N+]([O-])c1cccc(-c2nnc(-c3ccccc3)o2)c1	49	31	-2	-136	22	8	.	.	.	.	.	.	.
SMILES	SENP6 block	SENP7 block	HSP90 inh	LGR2 inh	SENP8 block-1	SENP8 block-2	HSP90 inh confirm	luciferase ctr	SENP8 confirm	SENP6 conf	SENP7 confirm	Casp3 SENP sel	Luc interf
Cc1ccc(-n2nnc(-c3nccs3)n2)cc1	94*	98*	76*	-12	94*	14	85*	81*	97*	97*	101*	97*	94*
CC(C)C(=O)Nc1ccc2nn(-c3ccc(F)cc3)nc2c1	71*	85*	25*	.	53*	-436	28*	20*	16	31	66*	26	8
COCC(=O)N1C[C@H](C)[C@@H](OC)CN(C)C(=O)c2ccc(NC(=O)c3ccc(F)cc3)cc2OC[C@@H]1C	.	.	.	-9	.	.	.	.	.	.	.	.	.
CCn1c(=O)n(-c2ccc(Cl)cc2)c(=O)c2c3c(sc21)COC(C)(C)C3	5	7	-6	.	-3	26	.	.	.	.	.	.	.
O=C(N/N=C/c1c[nH]c2ccccc12)c1ccccc1	-16	2	0	-27	-18	-46	.	.	.	.	.	.	.
O=C(NC1=NCCS1)C1COc2ccccc2O1 (stereo not drawn)	82*	85*	79*	.	64*	21	92*	81*	77*	76*	95*	94*	85*
